Test results: PubChem BioAssay (Tox21)
Records with an inconclusive call do not appear. Active and inactive are the calls of the source. Unless noted, calls come from the whole dose curve; as a rule, active = well fitted curve in the direction sought with a large enough effect in the repeat runs; inconclusive = weak or mixed curves; inactive = no such curve, though single readings can be large; an effect the other way counts as inactive or inconclusive.

What was measured:
[1] = qHTS assay for small molecule agonists of the p53 signaling pathway (AID 651631; calls by dose curve; note: nearly all actives have a fitted effect of over 15% in size)
Method in brief: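 HCT-116 cells carrying a stable p53 response element–beta-lactamase reporter were plated, rested 5 h at 37 °C, then exposed to compound in DMSO for 16 h at 37 °C; reporter activity was read as FRET substrate fluorescence after 2 h at room temperature.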

[2] = qHTS assay for small molecules that induce genotoxicity in human embryonic kidney cells expressing luciferase-tagged ATAD5 (AID 651632); note: nearly all actives have a fitted effect of over 15% in size
Method in brief: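 Luminescent reporter readout, HEK293T ATAD5-luc line: 16 hr drug exposure (37C, 5% CO2) followed by Amplite, 30 min RT.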

[3] = qHTS assay for small molecule agonists of the p53 signaling pathway - cell viability (AID 651633; calls by dose curve; note: series mostly up to about 83 µM; nearly all actives have a fitted effect of over 30% in size)
Method in brief: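 p53RE-bla cells, seeded at 4,000 per well and rested 5 h at 37 C/5% CO2, received compounds in DMSO for 16 h at 37 C. CellTiter-Glo was then added, and luminescence was read after 30 min at room temperature to gauge cytotoxicity.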

[4] = qHTS assay for small molecules that induce genotoxicity in human embryonic kidney cells expressing luciferase-tagged ATAD5 - cell viability (AID 651634; calls by dose curve; note: nearly all actives have a fitted effect of over 25% in size)
Method in brief: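 Viability read: CellTiter-Fluor fluorescence, 30 min at 37C. Cells: HEK293T, luciferase-tagged ATAD5. Exposure: 15.5 hr, 37C, 5% CO2, compound or DMSO vehicle.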

[5] = qHTS assay for small molecule disruptors of the mitochondrial membrane potential - cell viability (AID 720634; calls by dose curve;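 note: human HepG2 liver cancer cells; series mostly up to about 83 µM; nearly all actives have a fitted effect of over 20% in size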)
Method in brief: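 HepG2, 1 hr compound, 37 C. ATP luminescence via CellTiter-Glo, 30 min RT, same well as m-MPI.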

[6] = qHTS assay to test for compound auto fluorescence at 590 nm (red) in HepG2 cells (AID 720674)
Method in brief: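 Intrinsic compound fluorescence in the red window (Ex/Em 540/590 nm) is measured in attached HepG2 cells exposed for 1 hr, DMSO vehicle as baseline, benchmarked to Rose Bengal sodium.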

[7] = qHTS assay to test for compound auto fluorescence at 535 nm (green) in HepG2 cells (AID 720675)
[8] = qHTS assay to test for compound auto fluorescence at 460 nm (blue) in HEK293 cells (AID 720678)
Method in brief: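 Blue-channel (Ex/Em 405/460 nm) intensity measured in HEK293 cultures after overnight compound exposure at 37C; signal expressed relative to triamterene. Cells plated 2,000 per well in 10% dialyzed FBS medium and allowed 4-5 hr to attach.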

[9] = qHTS assay to test for compound auto fluorescence at 590 nm (red) in HEK293 cells (AID 720679)
Method in brief: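 Red-channel autofluorescence (Ex/Em 540/590 nm; Rose Bengal sodium reference) was measured after overnight 37C, 5% CO2 exposure of attached HEK293 cells, 2,000 per well in medium with 10% dialyzed FBS.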

[10] = qHTS assay for small molecule disruptors of the mitochondrial membrane potential (AID 720635)
Method in brief: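 HepG2 cells (2,000/well) attached overnight at 37C, then took compound for 1 hr at 37C, 5% CO2. Mito-MPS dye was added for 30 min; fluorescence was read at 490/535 nm (monomers) and 540/590 nm (aggregates).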

Measured: Potency

COc1ccccc1OCC(O)CN1CCN(CC(=O)Nc2c(C)cccc2C)CC1 (centres undefined)
not listed: [10]
inactive: all other assays above

NS(=O)(=O)c1cc2c(cc1Cl)NC(C1CC3C=CC1C3)NS2(=O)=O (centres undefined)
not listed: [10]
inactive: all other assays above

O=C(O)CCCl
not listed: [3]
inactive: all other assays above

COc1c(N2C[C@@H]3CCCN[C@@H]3C2)c(F)cc2c(=O)c(C(=O)O)cn(C3CC3)c12
not listed: [10]
inactive: all other assays above

CN1CCN(c2cc3c(cc2F)c(=O)c(C(=O)O)cn3-c2ccc(F)cc2)CC1
not listed: [5] | [10]
inactive: all other assays above

CS(=O)(=O)O
not listed: [10]
inactive: all other assays above

C=C(C)C(=O)OCCCCCCCC(C)C
not listed: [5] | [10]
inactive: all other assays above

CCCCOCCOCCOCCCC
not listed: [3]
inactive: all other assays above

NS(=O)(=O)c1cc(C(=O)O)cc(N2CCCC2)c1Oc1ccccc1
not listed: [10]
inactive: all other assays above

CCn1nc(C(=O)O)c(=O)c2cc3c(cc21)OCO3
not listed: [4] | [10]
inactive: all other assays above

CC[N+](C)(C)c1cccc(O)c1
not listed: [10]
inactive: all other assays above

C/C=C(\C)C#N
not listed: [10]
inactive: all other assays above

c1ccc([C@H]2CN3CCSC3=N2)cc1
not listed: [10]
inactive: all other assays above

CN1CCC(=C2c3ccccc3CC(=O)c3sccc32)CC1
not listed: [10]
inactive: all other assays above

OC(CCN1CCCCC1)(c1ccccc1)C1CC2C=CC1C2 (centres undefined)
not listed: [10]
inactive: all other assays above

CCCCCCCCCCCCN(CCCCCCCCCCCC)CCCCCCCCCCCC
not listed: [10]
inactive: all other assays above

O=c1[nH]c(=O)n([C@H]2C[C@H](O)[C@@H](CO)O2)cc1I
not listed: [2]
inactive: all other assays above

CC(=O)OCC(CCn1cnc2cnc(N)nc21)COC(C)=O
not listed: [1]
inactive: all other assays above
